Drawing on the supplement of paper PMC3616981, this text covers reporter fold induction for five targets.

Compound in this test: CC(C)c1cccc(C(C)C)c1N1C(=O)c2ccc(O)cc2C1=O
Briefly: reporter fold induction vs vehicle; higher = higher reporter activity. How it is done:
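Attagene multiplexed transcription-factor reporter assay (48 cis response elements and 25 trans nuclear-receptor constructs) treated with 5HPP-33 at 8 concentrations (0.091–200 µM). The response is fold induction of reporter activity relative to vehicle control. Cell line and time not stated in the paper; tested in ToxCast Phase II for this study.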

For the target C_EBP_CIS, the reporter fold induction turned out to be 1.02 (0.091 µM); 0.969 (0.274 µM); 1.04 (0.823 µM); 1.04 (2.469 µM); 1.12 (7.407 µM); 0.945 (22.22 µM). Besides, the reporter fold induction (66.67 µM) was found to be 1.31 and the reporter fold induction (200 µM) stood at 1.32.
In the case of FoxO_CIS, the reporter fold induction reads like this: (0.091 µM) 1.07; (0.274 µM) 1.02; (0.823 µM) 0.985; (2.469 µM) 0.99; (7.407 µM) 1.03; (22.22 µM) 0.938. Moreover, the reporter fold induction reads like this: (66.67 µM) 0.872; (200 µM) 1.07.
On to PXR_TRANS, for which the reporter fold induction reads like this: (0.091 µM) 1.15; (0.274 µM) 2.07; (0.823 µM) 3.25; (2.469 µM) 4.39; (7.407 µM) 3.39; (22.22 µM) 3.71. Also, the reporter fold induction by setting is: (66.67 µM) 3.61; (200 µM) 1.33.
Turning to ERRa_TRANS, the reporter fold induction by setting is: (0.091 µM) 1.21; (0.274 µM) 0.853; (0.823 µM) 1.02; (2.469 µM) 1.39; (7.407 µM) 1.37; (22.22 µM) 0.823. Also, the reporter fold induction (66.67 µM) was found to be 0.836 and the reporter fold induction (200 µM) was found to be 0.339.
In the case of NF_kB_CIS, the reporter fold induction turned out to be 1.08 (0.091 µM); 0.96 (0.274 µM); 0.971 (0.823 µM); 0.979 (2.469 µM); 0.968 (7.407 µM); 1.08 (22.22 µM). Further, the reporter fold induction was found to be 1.39 (66.67 µM) and 1.06 (200 µM).
